High-throughput results as filed in PubChem BioAssay.
Shown are actives, neighbours in structure and some others; about 6.5% of the full set was active somewhere.
HepG2 tox-1 – kills HepG2 cells in TGF-b inhibitor counter-screen. HepG2 CAGA-GFP viability, ATP luminescence, 18 h. Potency, µM (highest dose often 46.1 µM), actives largely listed as cytotoxic. hit rate 0.76% among 410,000. AID 588856
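CellTiter-Glo luminescence gave cytotoxicity after 18 hours at 37 degrees C. The cells were HepG2 CAGA-GFP in 1% FBS DMEM, stimulated with 500 pg/mL TGF-beta after compound addition. %Activity was normalised to no-cell wells (complete cell-killing) and DMSO (no toxicity), and curves were fitted and classified.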
IL1B secr inh – blocks inflammasome-driven IL-1 beta release; THP-1 LPS/ATP IL-1B secretion, AlphaLISA, 16 h; stronger effect = lower value; activity change, % at 57.5 µM; hit rate 4.7% among 360,000; AID 743279; in the data active means activity change below about -50%; inconclusive means mostly about -30% to -49%
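THP-1 cells pretreated 1 hr with compounds (up to 57.5 uM final), then stimulated with LPS (250 ng/mL final) plus ATP (1.25 mM final); secreted IL-1B measured by AlphaLISA after 16 hr, decreased signal indicating inhibition.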
HT1080-NT tox – kills 2HG-producing HT-1080-NT fibrosarcoma cells; HT-1080-NT fibrosarcoma viability, CellTiter-Glo ATP luminescence, 48 h; Potency, µM (series often up to 46.1 µM), usual class: cytotoxic; hit rate 1.6% among 360,000;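 further: NT is the 2HG producing partner of a matched IDH1 knockdown line; nearly all actives have a fitted effect of over 55% in size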
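Fibrosarcoma NT cells, 750 per well in 5% FBS RPMI, were exposed to compound for 48 hours. Viability: CellTiter-Glo luminescence.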
Giardia kill – kills Giardia lamblia; hit rate 0.15% among 340,000; activity change, % at 7.66 µM, hits read low; AID 540267; Giardia lamblia trophozoite viability; in the data active means activity change below about -80%; inconclusive means between about -30% and that limit;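 further: parasites exposed to compound for two days anaerobically before the ATP read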
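Trophozoite viability was measured as ATP-dependent luminescence, read 15-30 min after reagent addition. Before that, parasites at 100 cells/well were exposed to compounds for 48 h, anaerobically, at 37 deg C.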
TGFb inhibitor – TGF-b pathway inhibition | HepG2 CAGA-GFP TGF-b/SMAD3 reporter, GFP fluorescence, 18 h; TGF-beta stimulated, 500 pg/mL final | Potency, µM (top dose mostly 46.1 µM), actives largely listed as inhibitors | AID 588855 | hit rate 1.2% among 410,000; further: nearly all actives have a fitted effect of over 65% in size
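Using HEPG2 CAGA-GFP reporter cells at 1000 cells/well, we pinned test compounds, stimulated with recombinant TGF-beta (500 pg/mL final) and measured total well GFP after 18 h.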
HT1080 IDH1KD tx – toxicity to HT-1080 IDH1 knockdown cells (counter line) | HT-1080 IDH1 knockdown viability, ATP luminescence, 48 h | AID 686971 | hit rate 2% among 360,000 | Potency, µM (doses to about 46.1 µM), actives largely listed as cytotoxic
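In this qHTS, HT-1080 cells depleted of IDH1 are exposed for 48 h at 37 °C to compound titrations. Toxicity is scored from CellTiter-Glo luminescence, with DMSO as full viability and medium alone as none.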
TGFb CAGA inh – confirmation of TGF-b signaling inhibitors in HepG2 reporter cells; shares compounds with TGFb inhibitor; Potency, µM (doses to about 46.1 µM), actives largely listed as inhibitors; HepG2 CAGA-GFP TGF-b reporter, GFP fluorescence, 18 h; cells stimulated with TGF-beta, 500 pg/mL; AID 720534; hit rate 63% among 1,600; further: nearly all actives have a fitted effect of over 65% in size
HepG2 tox-2 – counter-screen for TGF-b inhibitors: cytotoxicity in HepG2 cells | shares compounds with TGFb inhibitor | HepG2 CAGA-GFP viability, ATP luminescence, 18 h; cells stimulated with TGF-beta, 500 pg/mL | Potency, µM (top dose mostly 46.1 µM), usual class: inhibitors | hit rate 27% among 1,600 | AID 720535; further: nearly all actives have a fitted effect of over 70% in size
TGFb CCL64 inh – blocks TGF-b signaling in CCL64 reporter cells. shares compounds with TGFb inhibitor. CCL64 CAGA-GFP reporter, TGF-b stimulated, GFP fluorescence, 18 h. Potency, µM (top dose mostly 46.1 µM), most hits filed as inhibitors. hit rate 41% among 1,600. AID 720536; further: nearly all actives have a fitted effect of over 65% in size
COP TGFb inh – blocks TGF-b signaling in HepG2 COP reporter | Potency, µM (series often up to 46.1 µM), usual class: inhibitors | hit rate 3% among 1,600 | HepG2 COP-GFP TGF-b reporter, GFP fluorescence, 18 h; cells stimulated by added recombinant TGF-beta | shares compounds with TGFb inhibitor; further: nearly all actives have a fitted effect of over 70% in size
Numbers stand for hits; . = inactive; ? = inconclusive; / = not tested or not shown; [ ] = another dose, or the depositor's remark. Unless noted, the call rests on the fitted dose curve; in most records, active means well fitted curve in the direction sought with a large enough effect; inconclusive means small, poorly fitted or top-dose-only effect, or another doubt; inactive means no such curve, though single readings can be large; an effect the other way counts as inactive or inconclusive.

SMILES	HepG2 tox-1	IL1B secr inh	HT1080-NT tox	Giardia kill	TGFb inhibitor	HT1080 IDH1KD tx	TGFb CAGA inh	HepG2 tox-2	TGFb CCL64 inh	COP TGFb inh
CC(C)(C)C(=O)N1CCN(c2ccc(NC(=O)c3ccco3)cc2)CC1	.	?	.	.	.	.	/	/	/	/
COc1ccc(N2CCc3c(C)nc4c(OC)cccc4c32)cc1	.	-96	3.7µM	.	11µM	3.3µM	15µM	?	26µM	.
Cc1nn2c(NCc3ccccn3)c3c(nc2c1-c1ccccc1)CCC3	.	/	.	.	11.2µM	.	?	?	?	.
CCN(CC)C(=O)[C@H]1C[C@H](CC(=O)NCc2cccc(C(F)(F)F)c2)C(=O)N2CCc3c([nH]c4cc(-c5ccco5)ccc34)[C@]12C	.	-58	?	.	10µM	?	9.2µM	16µM	12µM	.
CN(Cc1cccs1)c1nc(-c2cccnc2)nc2ccccc12	.	-92	.	.	14µM	.	26µM	?	18µM	.
C/C=C1\COC(C(=O)NCc2ccccc2)(C(F)(F)F)C=C1C=C1CCCCC1 (stereo unspecified)	.	.	.	.	11µM	.	?	.	?	.
CN(C)C(=O)COc1ccc2cc(-c3ccccc3)c(=O)oc2c1	.	.	.	.	.	.	/	/	/	/
COc1cc(OC)c(OC)cc1CNc1cc(C)ccc1OC	.	.	?	.	?	.	6.5µM	.	.	.
COCCN(Cc1cc2cc3c(cc2nc1Cl)OCO3)C(=O)c1ccc(C)cc1	.	.	.	.	?	.	?	.	.	.
Cc1ccccc1Cn1c(=N)n(CC(=O)c2ccco2)c2ccccc21	.	.	?	.	10µM	?	/	/	/	/
CCS(=O)(=O)N1CCN(Cc2ccncc2)CC1	.	.	.	.	.	.	/	/	/	/
CC1Nc2ncnc(N3CCN(c4ccccc4)CC3)c2N(Cc2ccc(Cl)cc2)C1=O (stereo unspecified)	.	?	.	.	.	.	/	/	/	/
Cc1ccc(N2CC(O)Cn3c2nc2c3c(=O)n(C)c(=O)n2C)cc1 (stereo unspecified)	.	.	.	.	.	.	/	/	/	/
CCN(C[C@H]1N[C@@](Cc2ccccc2)(C(=O)OC)[C@H]2C(=O)N(Cc3ccccc3)C(=O)[C@@H]12)C(=O)Nc1ccc(C)cc1	.	.	?	.	?	?	15µM	.	?	.
CCOC(=O)C1=C(C)N=C2SCCC(=O)N2C1c1sccc1C (stereo unspecified)	.	.	.	.	.	.	/	/	/	/
COc1cc(NC(=O)c2ccc(-c3cn[nH]c3)c3ccoc23)cc(OC)c1OC	.	-74.2	.	/	.	.	/	/	/	/
COC(=O)c1cccc(-c2ccc(C(c3c(C)[nH][nH]c3=O)c3c(C)[nH][nH]c3=O)o2)c1	.	.	?	.	?	?	/	/	/	/
Cc1ccccc1S(=O)(=O)N1C[C@H]2CON(C)[C@H]2C[C@H]1c1cccc(Oc2ccccc2)c1	.	.	.	.	.	.	/	/	/	/
COc1ccc2c(c1)OC(c1ccccc1)(C(F)(F)F)NC2=O (stereo unspecified)	.	.	.	.	.	.	/	/	/	/
COC(C[C@H](O)C[C@H](O)[C@H](C)OCc1ccccc1)OC	.	.	.	.	.	.	/	/	/	/
CCN(CCO)Cc1csc2ccc(Cl)cc12	.	.	.	.	.	.	/	/	/	/
Cc1ccc(NC(=S)N2CCCC(c3nc4ccc(C)cc4[nH]3)C2)c(C)c1 (stereo unspecified)	.	.	.	.	?	.	/	/	/	/
O=C1CCCN1CCCNc1nc(NCc2cccs2)nc2ccsc12	.	-84.3	?	/	10µM	.	6.51µM	?	?	.
CCCCN(CC)C(=O)CSc1nc2n[nH]c(C)c2c(=N)n1-c1cccc(C)c1	.	.	.	.	7.1µM	.	?	.	?	.
CCc1ccc(OCC(O)CN2CCC(CN3C(=O)c4cccc5cccc(c45)C3=O)CC2)cc1 (stereo unspecified)	.	.	.	.	.	.	/	/	/	/
SMILES	HepG2 tox-1	IL1B secr inh	HT1080-NT tox	Giardia kill	TGFb inhibitor	HT1080 IDH1KD tx	TGFb CAGA inh	HepG2 tox-2	TGFb CCL64 inh	COP TGFb inh
COc1ccccc1-c1cc(C(F)(F)F)nc(S(=O)(=O)CCCC(=O)N2CCCCC2C)n1 (stereo unspecified)	.	-97	?	.	10µM	23µM	9.2µM	18µM	4.6µM	?
COc1ccc(C(NC(=O)C2CCN(CCOc3ccc(Cl)cc3Cl)CC2)c2cccs2)cc1 (stereo unspecified)	5µM	.	.	/	4.5µM	?	?	?	?	?
CCCCn1c(N)c(N(CC)C(=O)c2ccco2)c(=O)[nH]c1=O	.	.	.	.	.	.	/	/	/	/
CCCCN(C)C(=O)c1ccc2c(=O)n3nc(Nc4cc(C)ccc4C)sc3nc2c1	.	/	/	/	?	/	/	/	/	/
COc1ccccc1NC(=O)c1cc2cc(Br)ccc2cc1O	.	?	?	.	5.6µM	?	7.3µM	8.2µM	5.8µM	.
CCOc1cc(CNCc2cccnc2)cc(Br)c1OCC(N)=O	.	.	.	.	.	.	/	/	/	/
COc1cc(C2C3=C(COC3=O)OC(C)(C)Oc3cc4c(cc32)OCO4)cc(OC)c1OC (stereo unspecified)	.	.	?	.	2.8µM	?	?	.	?	.
COc1ccc(/C(C)=N/Nc2nc3ccccc3nc2C)cc1	.	.	?	.	7.9µM	?	?	.	.	.
O=C1N(c2ccccc2)C[C@@H]2C[C@@H](c3cc4ccccc4o3)N3CCC[C@@]123	.	-103	?	.	0.13µM	0.58µM	0.058µM	?	0.58µM	.
